In PubChem BioAssay (NCATS):
Inconclusive results are not listed. Active and inactive are the calls of the source. Calls come from the whole dose curve; as a rule, active = well fitted curve in the direction sought with a large enough effect; inconclusive = small, poorly fitted or top-dose-only effect, or another doubt; inactive = no such curve, though single readings can be large; an effect the other way counts as inactive or inconclusive.

How the values were obtained:
[1] = qHTS assay for measurement of the activity of small molecule inhibitors on Zika virus induced Caspase-3 activity in human iPSC derived neural progenitor cells (hNPCs) (AID 1224857); details: hNPCs ZIKV-induced caspase-3/7, Caspase-Glo luminescence, 6 h; series mostly up to 45.7 µM; note: nearly all actives have a fitted effect of over 65% in size
Procedure, shortened: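 Zika virus (2 FFU/cell) infection of human iPSC-derived NPCs, 6 h, following 1 h compound preincubation. Read-out: Caspase-Glo 3/7 luminescence.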

[2] = qHTS assay for measurement of the activity of small molecule inhibitors on Zika virus induced Caspase-3 activity in human astrocytoma cells (AID 1224859); details: SNB-19 ZIKV-induced caspase-3/7, luminescence, 6 h; series mostly up to 45.7 µM
Procedure, shortened: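 Caspase activation in ZIKV-infected SNB-19 cells (2 FFU/cell, 6 h) measured by Caspase-Glo 3/7 luminescence after 30 min RT; compound pre-incubated 1 h; normalised to uninfected and infected controls.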

[3] = NS1 protein of Zika virus - qHTS assay to identify small molecule inhibitors in human HEK 293 cells (AID 1347053); details: HEK293 ZIKV MR766 infection, NS1 TR-FRET, 24 h; series mostly up to 46.1 µM; note: nearly all actives have a fitted effect of over 55% in size
Procedure, shortened: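 Read-out is a two-antibody TR-FRET for ZIKV NS1, normalized between uninfected cells and infected cells. Compound added 1 h before MR766 infection at MOI 0.5; human HEK 293 cells incubated 24 h, 37 C.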

[4] = qHTS of pediatric cancer cell lines to identify multiple opportunities for drug repurposing: Primary screen for TC32 cells (AID 1347089); details: TC32 Ewing sarcoma viability, CellTiter-Glo luminescence, 48 h; series mostly up to 45.8 µM; note: nearly all actives have a fitted effect of over 60% in size
Procedure, shortened: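 TC32 cells, 500-1,000/well in growth medium, compound-treated 48 h at 37 °C; viability from CellTiter-Glo luminescence. Primary screen: MIPE 11-point (0.78 nM–46 µM final), NPC 8-point (0.59 nM–46 µM final); confirmatory at 11-point dilutions.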

Measured: Potency

CO/N=C(\C(=O)O)c1csc(NC(=O)CCl)n1
inactive: [1] | [2] | [3] | [4]

CC(=O)N(c1onc(C)c1C)S(=O)(=O)c1ccc(N)cc1
inactive: [1] | [2] | [3] | [4]

[O-][n+]1cccc(/C(Cl)=N/OC[C@@H](O)CN2CCCCC2)c1
inactive: [1] | [2] | [3] | [4]

CC(CC(C#N)(c1ccccc1)C(C)C)N(C)C (configuration not stated)
inactive: [1] | [2] | [3] | [4]

O=C(O)Cn1c(=O)n(Cc2ccc(Br)cc2F)c(=O)c2ccc(Cl)cc21
inactive: [1] | [2] | [3] | [4]

CC(C)(Oc1ccc(Cl)cc1)C(=O)OCCCOC(=O)C(C)(C)Oc1ccc(Cl)cc1
inactive: [1] | [2] | [3] | [4]

C/C(=N/NC(=O)c1ccncc1)C(=O)O
inactive: [1] | [2] | [3] | [4]

CC(C)Cc1ccc(C(C)C(=O)OCc2ccccn2)cc1 (configuration not stated)
inactive: [1] | [2] | [3] | [4]

C[C@@H](C1=C(CCN(C)C)Cc2ccccc21)c1ccccn1
inactive: [1] | [2] | [3] | [4]

N#Cc1cc(NC(=O)C(=O)O)c(Cl)c(NC(=O)C(=O)O)c1
inactive: [1] | [2] | [3] | [4]

O=c1[nH]c(=O)n([C@H]2O[C@H](CO)[C@@H](O)[C@@H]2O)cc1/C=C\Br
inactive: [1] | [2] | [3] | [4]

CCCCCCn1c(=O)c2c(ncn2C)n(C)c1=O
inactive: [1] | [2] | [3] | [4]

COC(=O)C1=C(C)NC(C)=C(C(=O)OCCc2ccc(N3CCN(C(c4ccccc4)c4ccccc4)CC3)cc2)C1c1cccc([N+](=O)[O-])c1 (configuration not stated)
inactive: [1] | [2] | [3] | [4]
